According to PubChem BioAssay (NCATS):
Where “and” joins values, the source holds several entries; their conditions need not be identical. Identical values can stand only once. Inconclusive results are not listed. A structure can be active in one record and inactive in another. Calls of active or inactive are those of the source. Calls come from the whole dose curve; as a rule, active = well fitted inhibition curve with a large enough effect; inconclusive = small, poorly fitted or top-dose-only effect; inactive = flat fitted curve, though single readings scatter.

Legend:
[1] = Drug repurposing screens with cells derived from glioblastoma tumor samples (AID 1345199); conditions: GBM patient neurospheres viability, ATP luminescence, 48 h; note: nearly all actives have a fitted effect of over 40% in size
Method in brief: (§1)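 Four patient lines of CD133+ GBM neurospheres were screened at several concentrations; hits were retested in those lines plus three slower-growing GBM lines, using 48-hour treatment and ATP-based viability.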

astro = control astrocytes; test: as above; conditions: viability, ATP luminescence, 48 h; series mostly up to 45.9 µM
Method in brief: as §1

[2] = at 45.9 µM (top of the series), tumour line B
[3] = at 45.9 µM (top of the series), tumour line D
[4] = at 46.1 µM (top of the series), tumour line C
[5] = at 99.2 µM (top of the series), tumour line C
[6] = at 46 µM (top of the series), tumour line A
% is set by controls: 0 for no effect and ±100 for the full control effect; potency is the fitted concentration of half-maximal effect.

Cc1ccccc1-n1c(C)nc2ccccc2c1=O
active: Potency ([1]; tumour line A) 44.7 µM
inactive: activity, negative = cell killing [1, 2] -8.69% | activity, negative = cell killing [1, 3] -13.3% | activity, negative = cell killing [1, 4] -24.2% | activity, negative = cell killing ([1]; at 91.6 µM (top of the series), tumour line B) -8.55% | activity, negative = cell killing ([1]; at 91.6 µM (top of the series), tumour line D) -15.5% | activity, negative = cell killing [1, 5] -4.7% | Potency (astro)

Oc1ccc2c3c1O[C@H]1[C@@H](O)CC[C@@]4(O)[C@@H](C2)N(CC2CCC2)CC[C@]314
inactive: activity, negative = cell killing [1, 2] -15.8% | activity, negative = cell killing [1, 3] -17.2% | activity, negative = cell killing [1, 6] 7.3% | activity, negative = cell killing [1, 4] -0.783% | Potency (astro)

C[C@@H](CO)NC(=O)[C@@H]1C=C2c3cccc4[nH]cc(c34)C[C@H]2N(C)C1
inactive: activity, negative = cell killing [1, 2] -4.28% | activity, negative = cell killing [1, 3] -4.71% | activity, negative = cell killing [1, 6] -21.2% | activity, negative = cell killing [1, 4] 15.8% | Potency (astro)

CC(=O)OCC(=O)[C@H]1CC[C@H]2[C@@H]3CC[C@H]4C[C@H](O)CC[C@]4(C)[C@H]3C(=O)C[C@]12C
inactive: activity, negative = cell killing ([1]; at 20 µM (top of the series), tumour line C) -20.2% | activity, negative = cell killing ([1]; at 21.2 µM (top of the series), tumour line B) -4.33% | activity, negative = cell killing ([1]; at 21.2 µM (top of the series), tumour line D) 0.678% | activity, negative = cell killing ([1]; at 21.3 µM (top of the series), tumour line A) -6.64% | Potency (astro)

CC(C)CCC(=O)O[C@H]1CC[C@H]2[C@@H]3CCC4=CC(=O)CC[C@]4(C)[C@H]3CC[C@]12C
active: Potency ([1]; tumour line A) 11.2 µM | Potency ([1]; tumour line B) 22.4 µM
inactive: activity, negative = cell killing [1, 4] -19.7%

CCOC(=O)/C=C(C)/C=C/C[C@@H](C)CCCC(C)C
inactive: activity, negative = cell killing [1, 2] -7.77% | activity, negative = cell killing [1, 3] 3.89% | activity, negative = cell killing [1, 6] -29.3% | activity, negative = cell killing [1, 4] -6.42% | Potency (astro)

CN1c2ccccc2C(NCCCCCCC(=O)O)c2ccc(Cl)cc2S1(=O)=O (stereo not given)
inactive: activity, negative = cell killing [1, 2] -13.7% | activity, negative = cell killing [1, 3] 2.81% | activity, negative = cell killing [1, 6] -22.5% | activity, negative = cell killing [1, 4] -20.5%

CCC1C(C)=NN=C(c2ccc(OC)c(OC)c2)c2cc(OC)c(OC)cc21 (stereo not given)
inactive: activity, negative = cell killing [1, 2] -16.7% | activity, negative = cell killing [1, 3] -19% | activity, negative = cell killing [1, 4] -6.07%

CNC(C)C(O)c1ccc(O)cc1 (stereo not given)
inactive: activity, negative = cell killing [1, 2] -14.1% and -15.9% | activity, negative = cell killing [1, 3] 3.04% and 6.23% | activity, negative = cell killing [1, 6] -17.8% and -27.7% | activity, negative = cell killing [1, 4] -5.67% and -20.1% | Potency (astro)

CC1CCC(C(C)C)C(OC(=O)c2ccccc2N)C1 (stereo not given)
active: Potency ([1]; tumour line A) 12.6 µM | Potency ([1]; tumour line B) 35.5 µM
inactive: activity, negative = cell killing [1, 4] 13.8%

CN1[C@H]2CC[C@@H]1[C@@H](C(=O)O)[C@@H](OC(=O)c1ccccc1)C2
inactive: activity, negative = cell killing [1, 2] -13.9% | activity, negative = cell killing [1, 3] -11.4% | activity, negative = cell killing [1, 6] -27% | activity, negative = cell killing [1, 4] -10.2% | activity, negative = cell killing [1, 5] -6.57% | activity, negative = cell killing ([1]; at 108 µM (top of the series), tumour line A) -26.2% | activity, negative = cell killing ([1]; at 108 µM (top of the series), tumour line B) -7.59% | activity, negative = cell killing ([1]; at 108 µM (top of the series), tumour line D) -7.94% | Potency (astro)

Cn1sc(Cl)cc1=O
inactive: activity, negative = cell killing [1, 2] -15.7% | activity, negative = cell killing [1, 3] -11.3% | activity, negative = cell killing [1, 6] -21.6% | activity, negative = cell killing [1, 4] -21.9% | Potency (astro)
